Data as given in PubChem BioAssay (NCI).
About 83,000 compounds went through this panel and 20% of them were active in at least one assay; those are over-represented in the sample as a whole.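 Compound tested at a single concentration for 48 hours in 96-well plates; a percent growth value below 10 was scored as active.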 Calls of active or inactive are those of the source.

Each compound was assayed on CCRF-CEM leukemia (assay: NCI-60 one-dose screen, 48 h (100 = growth as untreated, 0 = no growth, -100 = all killed)). Conditions: 10 µM unless noted.

SMILES	growth
Clc1ccc2c(NCCNc3nc(-c4ccccc4)cc(-c4ccccc4)n3)ccnc2c1	-9.52% (active)
Cc1ccc(N(CC(=O)Nc2ccc(S(=O)(=O)N3CCC(N4CCCC4)CC3)cc2)S(=O)(=O)c2ccc(Cl)cc2)cc1	3.02% (active)
Oc1ccc(Nc2ccccc2)cc1	0.482% (active)
CCCCCCCCNc1cccc2c1C(=O)c1ccccc1C2=O	112% (inactive)
Cc1cc(N(CCCNc2ccnc3cc(Cl)ccc23)Cc2ccco2)nc(N2CCN(C)CC2)n1	43.4% (inactive)
C=C1C(=O)O[C@H]2[C@H]1CC/C(Cn1cc(-c3ccc(OC)cc3)nn1)=C\CC[C@@]1(C)O[C@@H]21	-32.6% (active)
O=c1[nH]c2c3ccncc3cc(-c3cccc(Cl)c3)c2c2cnccc12	56.4% (inactive)
O=C1CNCCN1	99.7% (inactive)
COc1ccc(/C=C/C(=O)NCC(C)O)cc1 (stereo not given)	106% (inactive)
O=C1Nc2ccccc2/C1=C/c1cn(CCCn2c3ccccc3c(=O)c3ccccc32)c2ccccc12	98.4% (inactive)
Cn1cc(-c2csc(-c3c[nH]c4ccc(F)cc34)n2)c2cccnc21	39.7% (inactive)
Cc1cc(Cl)nc(N(CCCNc2ccnc3cc(Cl)ccc23)Cc2ccco2)n1	20.6% (inactive)
COc1cc(/C=C/c2cc(/C=C/c3ccc(O)c(OC)c3)n(-c3ccc(Cl)cc3)c(=O)n2)ccc1O	44.2% (inactive)
CC1(c2ccccc2)OC1C(=O)O (stereo not given)	101% (inactive)
COc1cc(/C=C2\C(=O)N(CC(O)COc3cc(O)c4c(=O)cc(-c5ccccc5)oc4c3)c3ccccc32)cc(OC)c1O (stereo not given)	59.1% (inactive)
